# This is a sample that favours compounds with a hit; in the whole collection about 7.5% have one here.
# ELG1 repair inh: qHTS screen for small molecules that inhibit ELG1-dependent DNA repair in human embryonic kidney (HEK293T) cells expressing luciferase-tagged ELG1; HEK293T ELG1-luciferase reporter, luminescence, 16 h; DNA damage induced by 5-fluorouridine; hit rate 2.3% among 330,000; AID 504467, 2011; Potency, µM (doses to about 46.1 µM), for the others: top-dose activity change, negative = inhibition, usual class: inhibitors; note: potency is the fitted concentration of half-maximal effect; nearly all actives have a fitted effect of over 55% in size
#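 Step one: seed 2,000 cells per well. Step two: pin-transfer compound or DMSO alongside 5-fluorouridine. Step three: incubate 16 hr, 37 °C, 5% CO2. Step four: add ONE-Glo, wait 30 min, read luminescence.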
# TSHR antag: Antagonists of the Thyroid Stimulating Hormone Receptor: HTS campaign | Thyrotropin receptor (Homo sapiens), P16473 | TSHR-expressing cells, TSH-stimulated cAMP HTRF, 2 h; stronger effect = lower value | activity change, negative = inhibition, % at 11.5 µM | hit rate 0.2% among 330,000;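 active = activity change below a set negative limit, meaning inhibition stronger than a set level, cut at about -70% in these data; inconclusive = activity change between two set negative limits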
#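 Read-out is FRET at 665 nm (cryptate excitation 337 nm) from a cryptate-tagged anti-cAMP antibody, competed by cell cAMP against cAMP-d2. Compounds are tested on freshly harvested TSHR cells challenged with 4nM TSH (EC80) for 2 hours at 37 deg C.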
# Gal4-VP16 FLuc: VP16 counterscreen qHTS for inhibitors of ROR gamma transcriptional activity. Drosophila S2 Gal4-VP16 UAS-luciferase, luminescence, 20 h. Potency, µM (series often up to 53.6 µM), for the others: top-dose activity, negative = inhibition, most hits filed as inhibitors. hit rate 3.5% among 310,000. AID 2546, 2010;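 note: Gal4-VP16 expression switched on by copper sulfate through the metallothionein promoter; potency is the fitted concentration of half-maximal effect; nearly all actives have a fitted effect of over 50% in size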
# RORg inh: qHTS for inhibitors of ROR gamma transcriptional activity | Nuclear receptor ROR-gamma (Mus musculus), P51450 | Drosophila S2 Gal4-RORgamma UAS-luciferase reporter, 20 h | hit rate 5.4% among 310,000 | Potency, µM (top dose mostly 53.6 µM), for the others: at the top dose activity change, negative = inhibition, hits mostly inhibitors; note: potency is the fitted concentration of half-maximal effect; nearly all actives have a fitted effect of over 60% in size
#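 Using a luciferase readout, inhibitors were identified by reduced reporter activity in Drosophila cells coexpressing a copper-inducible Gal4–ROR gamma fusion and UAS-driven Photinus luciferase, incubated 20 hr after 700 uM copper sulfate.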
# B2AR arrestin: qHTS assay of beta-arrestin-biased ligands of beta2-adrenergic receptor. Beta-2 adrenergic receptor (Homo sapiens), P07550. beta-arrestin recruitment to beta2AR, cell-based reporter. Potency, µM (top dose mostly 46.1 µM), without a hit: at the highest dose activation, actives largely listed as activators. hit rate 0.02% among 330,000. AID 492947, 2010;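 note: potency is the fitted concentration of half-maximal effect; 0% = DMSO controls and full agonism = EC100 isoproterenol or metaproterenol; nearly all actives have a fitted effect of over 65% in size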
# Target sequence (P07550 whole entry, looked up): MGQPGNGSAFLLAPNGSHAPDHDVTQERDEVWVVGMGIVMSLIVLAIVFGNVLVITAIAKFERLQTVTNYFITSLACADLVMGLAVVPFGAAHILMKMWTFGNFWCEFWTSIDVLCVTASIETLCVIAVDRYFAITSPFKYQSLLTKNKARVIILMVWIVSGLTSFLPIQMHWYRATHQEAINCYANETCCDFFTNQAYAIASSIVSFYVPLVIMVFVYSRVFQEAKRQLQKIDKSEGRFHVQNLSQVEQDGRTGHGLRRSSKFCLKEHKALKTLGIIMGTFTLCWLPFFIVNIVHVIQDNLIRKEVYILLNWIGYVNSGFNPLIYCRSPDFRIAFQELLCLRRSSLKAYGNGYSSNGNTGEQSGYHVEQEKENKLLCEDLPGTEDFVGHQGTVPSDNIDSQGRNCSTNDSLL
# An asterisk follows results filed as active; ? = inconclusive; · = no result shown; ! = not confirmed by another sample; [ ] = dose if it differs, or a comment. Unless noted, calls come from the whole dose curve; as a rule, active = well fitted curve in the direction sought with a large enough effect; inconclusive = small, poorly fitted or top-dose-only effect, or another doubt; inactive = no such curve, though single readings can be large; an effect the other way counts as inactive or inconclusive. Unless noted, % is set by controls: 0 for no effect and ±100 for the full control effect.
SMILES,ELG1 repair inh,TSHR antag,Gal4-VP16 FLuc,RORg inh,B2AR arrestin
CC(C)NC(=O)NC(=O)COC(=O)c1c2c(nc3ccccc13)CCC2,23µM*,0,0%,26%,0%
CC(C)n1c(=S)[nH]c2cc(Cl)ccc21,-6%,-2,20µM*,?,0%
c1ccc(SCc2nc(-c3ccncc3)no2)cc1,?,0,11µM*,?,0%
S=c1[nH]nc(Nc2ccccc2Cl)s1,?,8,0%,7.9µM*,0%
CCOc1ccc(C(CCc2ccccc2)NC(=O)c2ccccc2F)cc1OCC (centres undefined),?,-5,2%,14%,0%
O=C(Nc1ccc(S(=O)(=O)N2CCN(c3ccccc3)CC2)cc1)c1cccs1,12µM*,-7,-11%,?,0%
CC(C)C[C@@H](CC(=O)N[C@H](CC(=O)N[C@@H]1CCNC[C@H]1C(=O)N[C@H](CC(=O)N[C@@H](CCC(=O)O)CC(=O)O)CC(C)C)C(C)C)NC(=O)[C@@H]1CCCC[C@H]1N,·,·,-7%,14%,·
O=C(Cn1nnc(-c2ccccc2Cl)n1)N/N=C/c1ccc(-c2cccc(Cl)c2)o1,?,12,6.3µM*,7.1µM*,0%
O=C(N/N=C/c1cccc(Oc2ccccc2)c1)c1cccc(O)c1,18%,-9,0%,20%,-1%
O=C(N/N=C/c1ccccc1O)c1cc(=O)[nH]c2ccccc12,-6%,-7,?,7.9µM*,2%
O=C(NNc1nc2c(F)cccc2s1)c1cc(=O)c2ccccc2o1,?,9,?,10µM*,0%
COc1ccc(N2CCCn3c2nc2c3c(=O)n(Cc3ccccc3F)c(=O)n2C)cc1,-1%,5,-11%,27%,0%
NC(=O)N/N=C/c1ccc(N2CCOCC2)s1,-12%,-23,1%,40%,0%
CCC1NC(=O)C(NC(=O)c2ncccc2O)C(C)OC(=O)C(c2ccccc2)NC(=O)C2CC(=O)CCN2C(=O)C(Cc2ccccc2)N(C)C(=O)C2CCCN2C1=O (centres undefined),·,·,-4%,32%,·
O=C(Cc1ccc([N+](=O)[O-])cc1)N1N=C(C2CC2)CC1(O)C(F)(F)F (centres undefined),-2%,18,?,16µM*,0%
CC(N=C1NS(=O)(=O)c2ccccc21)C(=O)NCc1ccc(F)cc1 (centres undefined),-2%,0,·,·,0%
CC(C)CNC(=O)C1CCN(c2ccc(S(=O)(=O)N3CCOCC3)cc2)CC1,-13%,-77*,-3%,12%[10 µM],0%
COc1ccc(-c2nc3cnc(N4CCOCC4)nc3n(-c3ccc(OC)cc3)c2=O)cc1,·,·,-2%,4%,·
COc1ccc(N(C(=O)Cn2nnc(-c3ccc(F)cc3)n2)C(C)C(=O)NC2CCCC2)cc1OC (centres undefined),-10%,6,17%,11%,0%
Cc1cc(C)c2nc(N3CCCN(C(=O)c4ccco4)CC3)c(C#N)cc2c1,13%,16,?,?,-1%
COc1ccc(/C=C/C(=O)OCC(=O)Nc2cc3oc4ccccc4c3cc2OC)cc1,16%,-9,-4%,-4%,0%
COc1ccc(-n2nc(C)c3c(=O)c4c([nH]c32)CCCC4)cc1,-27%,-3,-3%,-1%,0%
CCCCCCCCCn1c2c(c(=N)c3c1CCC3)CCCC2,?,-6,?,4µM*,-1%
Cc1nc(SC2CC(=O)N(c3ccccc3)C2=O)nc2c1CCCC2 (centres undefined),11%,-5,2%,-11%,0%
CCOC(=O)C1CCN(C(=O)COC(=O)Cc2ccc(Cl)cc2)CC1,0%,-5,-2%,-3%,0%
SMILES,ELG1 repair inh,TSHR antag,Gal4-VP16 FLuc,RORg inh,B2AR arrestin
CC(=O)NCCn1c(C)cc2ccccc21,23%,-5,3%,-6%,0%
O=C(NC(Nc1ncc(S(=O)(=O)c2ccc([N+](=O)[O-])cc2)s1)(C(F)(F)F)C(F)(F)F)c1ccc(Cl)cc1,?,-40,11µM*,?,0%
CCOCCN1CCN(c2c(CC)c(C)nc3cc(-c4cc(OC)cc(OC)c4)nn23)CC1,6.5µM*,-15,-15%,?,0%
COc1ccc(NC(=O)Cc2ccccc2)cn1,8%,2,4%,23%,0%
CCCCC(=O)NC(=S)Nc1cc(C(=O)O)ccc1OC,4%,-6,4%,-30%,0%
Cc1cc(C(=O)N/N=C/c2ccc[nH]2)n[nH]1,?,-5,13%,2.8µM*,0%
O=C(NC(=S)N1CCN(c2ccc(F)cc2)CC1)c1cccs1,-10%,-6,0.56µM*,45µM*,-1%
COC(=O)c1ccc(C(/C=C/[C@@H](C)C(=O)NCCN2CCCC2)NC(=O)OCc2ccccc2)cc1 (some centres undefined),·,·,8%,21%,·
CCOCCCNC(=S)NCCCNc1nc2ccc(C)cc2cc1C#N,-6%,-6,-2%[10 µM],6.3µM*,0%
C=CCNc1nc2ccccc2nc1NS(=O)(=O)c1ccc(Cl)cc1,-3%,-26,-3%,?,0%
COc1ccc(-n2c(=S)[nH]c3ccccc32)cc1,-3%,7,20µM*,4.5µM*,0%
COc1ccccc1-c1cc(C(=O)N/N=C/C=C/c2ccccc2[N+](=O)[O-])c2ccccc2n1,16µM*,6,11µM*,8.9µM*,0%
Cc1sc2nc(CSc3ccccc3)nc(NCCN(C)C)c2c1C,5%,4,1%,1%,-1%
O=c1n(-c2ccccc2)c(=O)n2n1CC[C@H]1/C(=N\OC[C@@H](O)COCc3ccco3)[C@H]3O[C@@H]3[C@@H](O)[C@@H]12,·,·,-3%[10 µM],0%[10 µM],·
COc1cccc(NC(=S)NN2C(C)CCCC2C)c1 (centres undefined),-15%,11,5.6µM*,2.2µM*,0%
COc1cc2c(cc1OC)CN(c1nc(-c3cccnc3)nc3ccccc13)CC2,9.2µM*,-8,-5%,20%,1%
Cc1cnc(NC(=O)c2ccc(-c3ccc([N+](=O)[O-])cc3)o2)s1,8%,-4,·,·,0%
Cc1cccc(C)c1NC(=O)c1cccc2c1-c1ccccc1C2=O,20%,-9,-12%,3%,0%
Cc1nc2ccc(NC(=O)c3cccc(S(=O)(=O)N(C)c4ccccc4)c3)cc2s1,18µM*,-40,-29%,?,-2%
COc1ccc(C2=NN(C3=NN=C(N)Cc4ncnn43)C(O)(C(F)(F)F)C2)cc1 (centres undefined),4%,5,11µM*,8.9µM*,-1%
COc1cc([N+](=O)[O-])cc(/C=N/NC(=O)Cn2nc(C)cc2C)c1O,-28%,-1,?,?,-1%
BrC(=C\c1ccccc1)/C=N/Nc1nc(N2CCOCC2)nc(N2CCOCC2)n1,16µM*,-17,?,-24%,0%
COc1ccc(-c2cc(=O)c(C(=O)c3ccc(C)cc3)n[nH]2)cc1,-5%,24,0%,1%,0%
COc1cc2c(cc1NC(=S)NC(=O)c1c(OC)cccc1OC)oc1ccccc12,11%,-1,?,3.5µM*,0%

# Compound activity from PubChem.
